We go through 22 molecules from PubChem BioAssay (NCATS).

The structures appear in SMILES notation. “And” between values parts separate entries of the source, which are not always exact repeats. Equal values may be shown once. Results filed as inconclusive are left out. A structure can be active in one record and inactive in another. The source made the active and inactive calls. Unless noted, calls come from the whole dose curve; as a rule, active = well fitted curve in the direction sought with a large enough effect; inconclusive = small, poorly fitted or top-dose-only effect, or another doubt; inactive = no such curve, though single readings can be large; an effect the other way counts as inactive or inconclusive. Numbered stars: 1 amine (or outer) side, 2 acyl side, 3 side chain; on linkers, the order of the positions; unused ones are H or OH. Bridge positions count the residues as written; N and C are the ends. Square brackets hold non-standard residues; d marks the D form. Peptide text beside a SMILES is read from it. I, II: the chains in the order shown. Actinocin(9to1) = Cc1c2oc3c(C)ccc(C(=O)[*:1])c3nc-2c(C(=O)[*:2])c(N)c1=O; NMeV = CN[C@H](C(=O)O)C(C)C; Sar = CNCC(=O)O

For experiment [1], the target named is Cytochrome P450 2D6 (Homo sapiens) (UniProt P10635). In words: Cytochrome P450 family 2 subfamily D member 6 (CYP2D6) small molecule antagonists: luciferase biochemical (cell-free) qHTS assay (AID 1645840; active = well fitted curve in the direction sought with a large enough effect in the repeat runs; an effect the other way counts as inactive or inconclusive; note: nearly all actives have a fitted effect of over 55% in size; note: potency is the fitted concentration of half-maximal effect; for activity change, negative = inhibition: % is set by controls: 0 for no effect and ±100 for the full control effect). A digest of the protocol: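 P450-Glo CYP2D6 system: proluciferin substrate converted by enzyme to luciferin, read by luminescence proportional to activity. Enzyme-substrate mix with compound 10 min at room temperature, then NADPH regeneration 1 h before detection reagent.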
Background: Quantitative high-throughput screening tests each substance at several concentrations.

For experiment [2], the target named is Cytochrome P450 2C9 (Homo sapiens) (UniProt P11712). The experiment is described as follows: Cytochrome P450 family 2 subfamily C member 9 (CYP2C9) small molecule antagonists: luciferase biochemical (cell-free) qHTS assay (AID 1645842; active = well fitted curve in the direction sought with a large enough effect in the repeat runs; an effect the other way counts as inactive or inconclusive; note: nearly all actives have a fitted effect of over 55% in size; note: potency is the fitted concentration of half-maximal effect; for activity change, negative = inhibition: % is set by controls: 0 for no effect and ±100 for the full control effect). A digest of the protocol: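 P450-Glo CYP2C9 system: proluciferin substrate with enzyme in mix containing 0.4% BSA, 10 min at room temperature, then NADPH regeneration solution added and incubated 1 h at 37C. Detection reagent stopped reaction; luminescence read after 20 min as RLU.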

The nature of experiment [3]: Primary qHTS for inhibitors of nuclear receptor binding SET domain protein 2 (NSD2) in an isogenic RCH-ACV NSD2 p.E1099K mutant (9B) (AID 1645876). Note: nearly all actives have a fitted effect of over 70% in size. Note: potency is the fitted concentration of half-maximal effect.
Experiment [4] can be described thus: Primary qHTS for inhibitors of nuclear receptor binding SET domain protein 2 (NSD2) in an RCH-ACV wild type WT cells (2C) (AID 1645877). Note: nearly all actives have a fitted effect of over 70% in size. Note: potency is the fitted concentration of half-maximal effect.
Experiment [5] is described as follows: NCATS anti-infectives library activity on HEK293 viability as a counter-qHTS vs the C. elegans viability qHTS (AID 1745854). Note: % is set by controls: 0 for no effect and ±100 for the full control effect. The method in brief: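 CellTiter-Glo luminescence, read on a CCD imager, scored viability of HEK293 cells after 24 hr compound exposure at 37C. Library tested in several concentrations, 1:5 steps, up to 41.7 uM; digitonin served as control.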

In experiment [6] the target is Rap guanine nucleotide exchange factor 3 (Homo sapiens) (UniProt O95398). In words: Confirmatory qHTS for antagonist of cAMP-regulated guanine nucleotide exchange factor 3 (EPAC1) (AID 1645880). Note: nearly all actives have a fitted effect of over 55% in size. Note: potency is the fitted concentration of half-maximal effect. The method in brief:
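Released BODIPY-GDP fluoresces less than Rap1-bound BODIPY-GDP; the signal is followed at 480/540 nm at 5-min intervals over 30 min, after 5 min at room temperature. Reactions contain 100 nM EPAC1, 250 nM RAP1B-BODIPY-GDP and 50 uM GDP; results are normalized to ATA and DMSO.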

Experiment [7] has the same target. The experiment is described as follows: Confirmatory qHTS for agonist of cAMP-regulated guanine nucleotide exchange factor 3 (EPAC1) (AID 1645881).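 Note: EPAC1 catalysed release of BODIPY-GDP from Rap1B seen as fluorescence loss; 100% = effect of cAMP agonist control; nearly all actives have a fitted effect of over 75% in size.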
Experiment [8] has as its target Rap guanine nucleotide exchange factor 4 (Homo sapiens) (UniProt Q8WZA2). The experiment is described as follows: Confirmatory qHTS for agonist of cAMP-regulated guanine nucleotide exchange factor 4 (EPAC2) (AID 1645884).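 Note: nucleotide exchange releases bodipy-GDP from Rap1 and this lowers its fluorescence; % is set by controls: 0 for no effect and ±100 for the full control effect; nearly all actives have a fitted effect of over 65% in size.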
Experiment [9] concerns the target Rap guanine nucleotide exchange factor 3 (Homo sapiens) (UniProt O95398). In words: Counterscreen qHTS for antagonist of cAMP-regulated guanine nucleotide exchange factor 3 (EPAC1) (AID 1645888). Note: % of control where 0% means no effect. A digest of the protocol: (§1)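 Rap1B-BODIPY-GDP 250 nM + GDP 50 uM; cpds 7-pt, final 9.74 nM–152 uM (activator mode) or from 7.32 nM upwards (inhibitor mode); RT; FI 480/540 nm at 5 and 30 min, then ± cAMP, reread.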
(Counterscreens check selectivity or assay interference.)

For experiment [10], the target named is Rap guanine nucleotide exchange factor 4 (Homo sapiens) (UniProt Q8WZA2). In words: Confirmatory qHTS for antagonist of cAMP-regulated guanine nucleotide exchange factor 4 (EPAC2) (AID 1645885). For activity change, negative = inhibition: % is set by controls: 0 for no effect and ±100 for the full control effect. Note: nearly all actives have a fitted effect of over 25% in size. Note: potency is the fitted concentration of half-maximal effect.
Experiment [11] concerns the target Rap guanine nucleotide exchange factor 3 (Homo sapiens) (UniProt O95398). In words: Counterscreen qHTS for agonist of cAMP-regulated guanine nucleotide exchange factor 3 (EPAC1) (AID 1645889). Note: % of control where 0% means no effect; nearly all actives have a fitted effect of over 40% in size. A digest of the protocol: as §1
The nature of experiment [12]: NCATS anti-infectives library activity on the primary C. elegans qHTS viability assay (AID 1745855; calls by dose curve). The method in brief: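 Titration-based screen in worms: eggs hatched overnight in M9, L1 larvae fed TOP10 capsules in S medium with compound, incubated 21 °C for 7 days; fluorescent objects gated by size and intensity at days 0, 3 and 7.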
Experiment [13] can be described thus: Viability counterscreen for antagonist of constitutive androstane receptor (CAR) against the NCATS DSHEA and TCM libraries (AID 1794837).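 Note: compound exposure lasted 24 h before viability reading; 0% is about no effect.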 A digest of the protocol: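 Fluorescence from CellTiter-Fluor reports live-cell protease activity in HepG2-CYP2B6-hCAR cells treated for 24 h with substances alongside 48 uM CITCO.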
Experiment [14] concerns the target Catechol O-methyltransferase (Homo sapiens) (UniProt P21964). The experiment is described as follows: Confirmatory Screen for Target Class Profiling of Small Molecule Inhibitors of Methyltransferases (AID 1745852; calls by dose curve). Conditions: MTase-Glo luminescence, SAH detection, recombinant enzyme; measured here: COMT max response; stronger effect = lower value.
The target of experiment [15] is Guanidinoacetate N-methyltransferase (Homo sapiens) (UniProt Q14353). Described as above. Conditions: MTase-Glo luminescence, SAH detection, recombinant enzyme; at 57.3 µM (top of the series).
Experiment [16] deals with Nicotinamide N-methyltransferase (Homo sapiens) (UniProt P40261). Described as above. Conditions: MTase-Glo luminescence, SAH detection, recombinant enzyme; measured here: NNMT max response; stronger effect = lower value.
For experiment [17], the target named is Phenylethanolamine N-methyltransferase (Homo sapiens) (UniProt P11086). Described as above. Conditions: MTase-Glo luminescence, SAH detection, recombinant enzyme; measured here: PNMT max response; stronger effect = lower value.
Phenylethanolamine N-methyltransferase (Homo sapiens), sequence (P11086 whole entry, looked up): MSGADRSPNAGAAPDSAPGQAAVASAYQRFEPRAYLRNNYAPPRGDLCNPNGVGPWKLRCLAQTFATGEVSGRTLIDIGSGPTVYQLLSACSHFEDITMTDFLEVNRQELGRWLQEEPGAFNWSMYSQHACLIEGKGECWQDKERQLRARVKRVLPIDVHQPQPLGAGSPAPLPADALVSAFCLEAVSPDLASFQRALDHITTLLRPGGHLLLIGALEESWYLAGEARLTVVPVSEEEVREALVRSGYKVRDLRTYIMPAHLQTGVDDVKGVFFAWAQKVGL

Rap guanine nucleotide exchange factor 4 (Homo sapiens), sequence (Q8WZA2 whole entry, looked up): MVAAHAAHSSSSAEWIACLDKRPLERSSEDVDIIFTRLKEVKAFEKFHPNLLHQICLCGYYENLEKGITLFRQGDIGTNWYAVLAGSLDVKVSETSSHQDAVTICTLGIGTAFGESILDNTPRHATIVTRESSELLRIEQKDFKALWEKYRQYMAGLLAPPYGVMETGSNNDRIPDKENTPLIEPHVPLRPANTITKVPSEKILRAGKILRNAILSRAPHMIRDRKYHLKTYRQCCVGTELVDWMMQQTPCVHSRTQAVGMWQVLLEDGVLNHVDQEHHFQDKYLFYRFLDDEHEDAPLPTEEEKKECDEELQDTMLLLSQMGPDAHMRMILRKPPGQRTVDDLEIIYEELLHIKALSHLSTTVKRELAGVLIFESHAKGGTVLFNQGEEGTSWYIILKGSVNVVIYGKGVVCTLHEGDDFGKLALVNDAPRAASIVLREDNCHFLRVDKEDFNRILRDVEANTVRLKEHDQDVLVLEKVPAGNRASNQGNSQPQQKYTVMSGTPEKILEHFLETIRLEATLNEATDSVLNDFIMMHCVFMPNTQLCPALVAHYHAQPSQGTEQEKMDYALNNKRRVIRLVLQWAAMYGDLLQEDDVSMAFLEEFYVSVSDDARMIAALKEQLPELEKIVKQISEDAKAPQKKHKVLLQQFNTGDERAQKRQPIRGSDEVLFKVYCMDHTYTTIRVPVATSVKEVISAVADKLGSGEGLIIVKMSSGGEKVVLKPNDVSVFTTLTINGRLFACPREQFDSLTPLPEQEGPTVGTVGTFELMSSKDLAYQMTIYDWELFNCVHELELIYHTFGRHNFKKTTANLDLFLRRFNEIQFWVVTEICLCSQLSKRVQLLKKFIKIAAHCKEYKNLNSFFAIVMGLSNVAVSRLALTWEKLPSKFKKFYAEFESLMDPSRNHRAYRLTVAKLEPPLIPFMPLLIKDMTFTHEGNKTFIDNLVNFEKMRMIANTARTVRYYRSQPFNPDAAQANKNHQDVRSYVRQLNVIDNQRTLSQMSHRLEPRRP
Rap guanine nucleotide exchange factor 3 (Homo sapiens), sequence (O95398 whole entry, looked up): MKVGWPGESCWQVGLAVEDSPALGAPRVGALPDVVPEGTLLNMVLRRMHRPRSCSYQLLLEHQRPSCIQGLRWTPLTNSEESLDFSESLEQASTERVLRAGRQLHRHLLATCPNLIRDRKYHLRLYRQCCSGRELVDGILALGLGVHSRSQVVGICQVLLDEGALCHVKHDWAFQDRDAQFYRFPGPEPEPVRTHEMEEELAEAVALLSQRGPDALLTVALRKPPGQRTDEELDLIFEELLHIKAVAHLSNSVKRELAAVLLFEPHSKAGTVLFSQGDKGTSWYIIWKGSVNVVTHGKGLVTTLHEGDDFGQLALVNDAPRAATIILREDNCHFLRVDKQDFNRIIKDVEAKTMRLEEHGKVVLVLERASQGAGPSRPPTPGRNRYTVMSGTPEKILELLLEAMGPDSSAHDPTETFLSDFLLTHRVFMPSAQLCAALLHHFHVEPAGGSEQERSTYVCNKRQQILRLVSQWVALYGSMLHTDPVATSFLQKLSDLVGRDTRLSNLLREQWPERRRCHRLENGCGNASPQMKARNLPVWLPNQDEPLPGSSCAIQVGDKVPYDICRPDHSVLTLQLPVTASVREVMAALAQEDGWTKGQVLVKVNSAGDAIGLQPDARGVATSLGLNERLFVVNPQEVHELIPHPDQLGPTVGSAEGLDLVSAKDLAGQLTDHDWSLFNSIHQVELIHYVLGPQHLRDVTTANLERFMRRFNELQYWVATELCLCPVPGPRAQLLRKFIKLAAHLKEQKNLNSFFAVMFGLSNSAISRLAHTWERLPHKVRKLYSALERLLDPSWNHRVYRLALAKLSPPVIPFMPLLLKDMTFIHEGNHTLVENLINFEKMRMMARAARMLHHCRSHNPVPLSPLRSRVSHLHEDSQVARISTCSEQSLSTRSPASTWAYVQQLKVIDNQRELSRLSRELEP
Cytochrome P450 2D6 (Homo sapiens), sequence (P10635 whole entry, looked up): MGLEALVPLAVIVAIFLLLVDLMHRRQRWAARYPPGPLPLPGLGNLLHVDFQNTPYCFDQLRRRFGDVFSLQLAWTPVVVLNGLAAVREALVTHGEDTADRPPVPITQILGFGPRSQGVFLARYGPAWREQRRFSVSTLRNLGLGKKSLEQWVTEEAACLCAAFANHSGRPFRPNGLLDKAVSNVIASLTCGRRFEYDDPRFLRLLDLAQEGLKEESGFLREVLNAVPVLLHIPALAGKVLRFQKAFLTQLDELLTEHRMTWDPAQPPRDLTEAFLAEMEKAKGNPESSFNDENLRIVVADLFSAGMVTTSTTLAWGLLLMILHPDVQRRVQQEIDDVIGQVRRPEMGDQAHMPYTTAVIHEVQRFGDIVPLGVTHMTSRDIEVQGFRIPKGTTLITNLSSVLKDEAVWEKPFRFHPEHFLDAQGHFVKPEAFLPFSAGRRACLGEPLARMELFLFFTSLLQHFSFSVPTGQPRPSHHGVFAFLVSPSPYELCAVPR
Cytochrome P450 2C9 (Homo sapiens), sequence (P11712 whole entry, looked up): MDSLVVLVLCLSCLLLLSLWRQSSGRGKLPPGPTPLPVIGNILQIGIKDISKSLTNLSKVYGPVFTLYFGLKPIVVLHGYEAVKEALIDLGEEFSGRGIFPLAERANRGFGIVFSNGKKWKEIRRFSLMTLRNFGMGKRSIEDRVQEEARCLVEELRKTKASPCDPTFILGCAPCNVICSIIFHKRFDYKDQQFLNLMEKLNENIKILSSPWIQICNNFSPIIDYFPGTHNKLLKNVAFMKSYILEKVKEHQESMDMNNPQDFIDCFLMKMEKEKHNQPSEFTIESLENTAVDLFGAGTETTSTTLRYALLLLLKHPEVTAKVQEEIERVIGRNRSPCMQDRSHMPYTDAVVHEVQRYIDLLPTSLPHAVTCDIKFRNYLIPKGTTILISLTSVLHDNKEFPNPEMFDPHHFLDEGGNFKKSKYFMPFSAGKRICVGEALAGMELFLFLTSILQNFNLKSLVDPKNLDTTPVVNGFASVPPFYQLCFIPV
Nicotinamide N-methyltransferase (Homo sapiens), sequence (P40261 whole entry, looked up): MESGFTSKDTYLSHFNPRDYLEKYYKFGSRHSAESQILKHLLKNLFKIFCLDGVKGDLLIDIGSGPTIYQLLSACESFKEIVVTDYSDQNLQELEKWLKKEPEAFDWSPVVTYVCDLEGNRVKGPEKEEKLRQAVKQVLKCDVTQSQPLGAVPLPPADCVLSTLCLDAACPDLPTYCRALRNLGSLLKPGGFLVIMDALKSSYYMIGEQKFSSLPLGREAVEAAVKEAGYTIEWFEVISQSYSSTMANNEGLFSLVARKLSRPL
Catechol O-methyltransferase (Homo sapiens), sequence (P21964 whole entry, looked up): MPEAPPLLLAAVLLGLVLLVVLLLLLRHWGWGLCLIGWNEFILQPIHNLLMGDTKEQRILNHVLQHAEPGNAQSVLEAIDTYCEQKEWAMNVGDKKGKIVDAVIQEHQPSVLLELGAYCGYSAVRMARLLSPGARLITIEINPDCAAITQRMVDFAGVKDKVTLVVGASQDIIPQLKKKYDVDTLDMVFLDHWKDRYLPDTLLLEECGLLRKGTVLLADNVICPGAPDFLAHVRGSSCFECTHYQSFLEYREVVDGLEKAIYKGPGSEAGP

Take `Cc1ccccc1C(=O)Nc1ccc(C(=O)N2CCCC(N(C)C)c3ccccc32)cc1` (configuration not stated): the Potency result in experiment [1] and in experiment [2] was “inactive” in each case. Besides, the Potency in experiment [3] is 5.78 µM (active); in experiment [4], “inactive and 5.15 µM (active)”.
As for `NCCCC[C@H](N[C@@H](CCc1ccccc1)C(=O)O)C(=O)N1CCC[C@H]1C(=O)O`, the Potency entry in experiment [1], in experiment [2], in experiment [3] and in experiment [4] was “inactive” in each case. In addition, the activity change, negative = cytotoxicity in experiment [5] was -8.63% [at 8.35 µM] (inactive).
As to `c1ccc(CNCCNCc2ccccc2)cc1`, the Potency in experiment [1] is 0.692 µM (active). Besides, the Potency entry in experiment [2], in [3] and in [4] was “inactive” throughout.
With `OC[C@@H](O)[C@@H](O[C@@H]1O[C@H](CO)[C@H](O)[C@H](O)[C@H]1O)[C@H](O)[C@@H](O)CO`, the Potency entry in experiment [1], in experiment [2], in experiment [3] and in experiment [4] was “inactive” each time.
Regarding `O=C(Nc1ccc(Oc2ccc(Cl)cc2)c(Cl)c1)c1cc(I)cc(I)c1O`, the Potency in experiment [1] is 19.5 µM (active); in [6], 30.1 µM (active). Also, the Potency result in [2], in experiment [3], in [4] and in experiment [8] was “inactive” each time. Also, the outcome in experiment [7] and in experiment [9] was “inactive” throughout.
For `c1ccc(-c2ccc(C(c3ccccc3)n3ccnc3)cc2)cc1` (configuration not stated), the Potency in [1] is 0.246 µM (active); in [2], 0.0245 µM (active); in experiment [3] it was 21.1 µM (active); in [4] it was 13.3 µM (active); in [10] it was 13.9 µM (active) and inactive. Also, the Potency result in [6], in experiment [8] and in experiment [11] was “inactive” in each case. The outcome in [7] and in experiment [9] was “inactive” throughout.
For `CCOC(=O)c1cccc(N)c1`, the Potency entry in experiment [1], in [2], in experiment [3] and in [4] was “inactive” in each case.
For the molecule `Cc1c2oc3c(C)ccc(C(=O)N[C@@H]4C(=O)N[C@H](C(C)C)C(=O)N5CCC[C@H]5C(=O)N(C)CC(=O)N(C)[C@@H](C(C)C)C(=O)O[C@@H]4C)c3nc-2c(C(=O)N[C@@H]2C(=O)N[C@H](C(C)C)C(=O)N3CCC[C@H]3C(=O)N(C)CC(=O)N(C)[C@@H](C(C)C)C(=O)O[C@@H]2C)c(N)c1=O` (I: T[dV]P[Sar][NMeV] / II: T[dV]P[Sar][NMeV]; ester I:1-I:C, II:1-II:C; linker I:N-II:N via Actinocin(9to1)), the Potency result in [1], in experiment [2], in experiment [3] and in experiment [4] was “inactive” throughout.
In the case of `C[C@]12C=CC(=O)C=C1[C@@H](F)C[C@@H]1[C@@H]2[C@@H](O)C[C@@]2(C)[C@H]1CC[C@]2(O)C(=O)CO`, the Potency entry in experiment [1] and in [2] was “inactive” in each case. The Potency in [4] was 0.0422 µM (active).
Turning to `NCCC(O)(P(=O)(O)O)P(=O)(O)O`, the Potency result in [1], in experiment [2], in experiment [3], in [4] and in experiment [5] was “inactive” in each case.
As for `COCc1c(C(C)C)nc(C(C)C)c(/C=C/[C@@H](O)C[C@@H](O)CC(=O)O)c1-c1ccc(F)cc1`, the Potency entry in [1] was “inactive”. Moreover, the Potency was 0.335 µM (active) in experiment [3] and 0.211 µM (active) in experiment [4].
Take `C[C@]12CCC(=O)C=C1CC[C@H]1[C@@H]3CC[C@](O)(C(=O)CO)[C@@]3(C)C[C@H](O)[C@@]12F`: the Potency entry in experiment [1] and in [2] was “inactive” in each case. For the same molecule, the Potency in experiment [4] was 0.0106 µM (active).
For the molecule `CCOC(=O)OC(C)OC1=C(C(=O)Nc2ccccn2)N(C)S(=O)(=O)c2ccccc21` (configuration not stated), the Potency result in [1], in experiment [3] and in experiment [4] was “inactive” throughout.
Regarding `COc1ccc(CN2CCN(C(c3ccc(F)cc3)c3ccc(F)cc3)CC2)c(OC)c1OC`, the values for the Potency in experiment [1], in experiment [2] and in experiment [4] were 2.19 µM (active), 11 µM (active) and 16.3 µM (active), respectively.
Consider `O=c1ccc2ccccc2o1`, for which the Potency entry in [1], in experiment [2], in experiment [3], in experiment [4], in [5] and in [12] was “inactive” each time. The outcome in [13] is “inactive”.
`CC[C@@H](CO)NCCN[C@@H](CC)CO`: the Potency entry in experiment [1], in [2], in experiment [3], in [4] and in experiment [5] was “inactive” throughout.
As to `CCN(CC)C(=O)/C(C#N)=C/c1cc(O)c(O)c([N+](=O)[O-])c1`, the Potency entry in experiment [1] and in [5] was “inactive” throughout. For the same molecule, the Potency in experiment [2] is 0.0436 µM (active).
With `Nc1nc2ncc(CNc3ccc(C(=O)N[C@@H](CCC(=O)O)C(=O)O)cc3)nc2c(=O)[nH]1`, the Potency result in experiment [1], in experiment [2], in experiment [3] and in [4] was “inactive” throughout. Besides, in [13], the outcome is “inactive”.
On to `O=C(OCCOCCO)c1ccccc1Nc1cccc(C(F)(F)F)c1`, for which the Potency in [1] was 27.5 µM (active); in experiment [2], 17.4 µM (active); in experiment [4] it was 16.8 µM (active).
For `CN1CCCC(CC2c3ccccc3Sc3ccccc32)C1` (configuration not stated), the Potency in experiment [1] was 0.0692 µM (active); in [4], 18.8 µM (active). The Potency result in experiment [2] was “inactive”.
For `CC(C)C[C@H]1C(=O)N2CCC[C@H]2[C@]2(O)O[C@](NC(=O)[C@@H]3C=C4c5cccc6[nH]c(Br)c(c56)C[C@H]4N(C)C3)(C(C)C)C(=O)N12`, the Potency result in experiment [1], in experiment [6], in experiment [8] and in experiment [10] was “inactive” in each case. Moreover, the Potency in [2] was 3.38 µM (active). Further, the outcome in [7] was “inactive”. Also, the activity in [14] was 7.86%; in experiment [16], -2.85%; in experiment [17], 4.08%. The activity change, negative = inhibition in experiment [15] stood at 3.94%.
As to `CC1(C)O[C@@H]2C[C@H]3[C@@H]4C[C@H](F)C5=CC(=O)C=C[C@]5(C)[C@H]4[C@@H](O)C[C@]3(C)[C@]2(C(=O)CO)O1`, the Potency entry in experiment [1] and in experiment [3] was “inactive” each time. Besides, the Potency in experiment [4] was 0.0166 µM (active).
